According to PubChem BioAssay:
Several values for one entry are separate records, joined by “and”; a condition that tells them apart may be missing. Equal entries are not always repeated. Records with an inconclusive call do not appear. For some of these results: Entries with a potency or affinity are not part of this list. Activity calls are given as the source filed them. Unless noted, no rule for the calls is given here.

What was measured:
[1] = blockers of polyQ-driven CASP3 activation – cell-based (AID 1583); settings: polyglutamine-induced caspase-3 activation, cell assay; stronger effect = higher value;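 tested at 10 µM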
[2] = yeast 75Q aggregation reduction – 75Q-TubU reporter (AID 1593); settings: Yeast 75Q polyglutamine aggregation reporter
[3] = restoration of touch response, mutant HTT neurons – whole organism, C. elegans mechanosensory neurons, N-terminal huntingtin (AID 1599); settings: C. elegans polyQ-huntingtin mechanosensory neurons, stronger effect = higher value
[4] = blockers of cytochrome c efflux from mitochondria – biochemical, purified mitochondria (AID 1603); settings: stronger effect = lower value;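 also: mouse liver mitochondria challenged with calcium chloride; signal normalized to the plate average as 100%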
[5] = polyglutamine aggregate formation blockers (AID 1604); settings: polyglutamine-induced protein aggregation inhibition assay; stronger effect = higher value; tested at 2.5 µM
[6] = glutamate transport activators, MN-1 cells, MN-1 cell line (AID 1612); settings: MN-1 motor neuron cells, stronger effect = higher value;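 also: tested at 1 µM final; 0% = mean of DMSO vehicle wells on each plate; positive means more glutamate uptake than control and negative means less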
[7] = 75Q-TubH aggregate inhibition, S. cerevisiae, yeast (AID 1616); settings: S. cerevisiae 75Q-TubH polyglutamine aggregation suppression; stronger effect = higher value
[8] = biological target: ATP-dependent translocase ABCB1 (Homo sapiens) (UniProt P08183); assay: P-glycoprotein substrate transport blockade – cell-based (AID 377; in the data active = fluorescence slope change above about 50%); settings: MDR1-expressing cells, fluorescent substrate accumulation slope; stronger effect = higher value; concentration not given here
[9] = compounds altering circadian rhythm period length – cell-based, LOPAC library, luminescence reporter (AID 2774); settings: circadian reporter cells, at 7 µM, actives lie on both sides;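 also: values are relative to mean of DMSO wells on each plate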
[10] = compounds altering viability of human ES cells (AID 493140); settings: human embryonic stem cell survival screen; stronger effect = higher value;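 also: cells exposed to compounds for four days before counting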

ATP-dependent translocase ABCB1 (Homo sapiens), sequence (P08183 whole entry, looked up): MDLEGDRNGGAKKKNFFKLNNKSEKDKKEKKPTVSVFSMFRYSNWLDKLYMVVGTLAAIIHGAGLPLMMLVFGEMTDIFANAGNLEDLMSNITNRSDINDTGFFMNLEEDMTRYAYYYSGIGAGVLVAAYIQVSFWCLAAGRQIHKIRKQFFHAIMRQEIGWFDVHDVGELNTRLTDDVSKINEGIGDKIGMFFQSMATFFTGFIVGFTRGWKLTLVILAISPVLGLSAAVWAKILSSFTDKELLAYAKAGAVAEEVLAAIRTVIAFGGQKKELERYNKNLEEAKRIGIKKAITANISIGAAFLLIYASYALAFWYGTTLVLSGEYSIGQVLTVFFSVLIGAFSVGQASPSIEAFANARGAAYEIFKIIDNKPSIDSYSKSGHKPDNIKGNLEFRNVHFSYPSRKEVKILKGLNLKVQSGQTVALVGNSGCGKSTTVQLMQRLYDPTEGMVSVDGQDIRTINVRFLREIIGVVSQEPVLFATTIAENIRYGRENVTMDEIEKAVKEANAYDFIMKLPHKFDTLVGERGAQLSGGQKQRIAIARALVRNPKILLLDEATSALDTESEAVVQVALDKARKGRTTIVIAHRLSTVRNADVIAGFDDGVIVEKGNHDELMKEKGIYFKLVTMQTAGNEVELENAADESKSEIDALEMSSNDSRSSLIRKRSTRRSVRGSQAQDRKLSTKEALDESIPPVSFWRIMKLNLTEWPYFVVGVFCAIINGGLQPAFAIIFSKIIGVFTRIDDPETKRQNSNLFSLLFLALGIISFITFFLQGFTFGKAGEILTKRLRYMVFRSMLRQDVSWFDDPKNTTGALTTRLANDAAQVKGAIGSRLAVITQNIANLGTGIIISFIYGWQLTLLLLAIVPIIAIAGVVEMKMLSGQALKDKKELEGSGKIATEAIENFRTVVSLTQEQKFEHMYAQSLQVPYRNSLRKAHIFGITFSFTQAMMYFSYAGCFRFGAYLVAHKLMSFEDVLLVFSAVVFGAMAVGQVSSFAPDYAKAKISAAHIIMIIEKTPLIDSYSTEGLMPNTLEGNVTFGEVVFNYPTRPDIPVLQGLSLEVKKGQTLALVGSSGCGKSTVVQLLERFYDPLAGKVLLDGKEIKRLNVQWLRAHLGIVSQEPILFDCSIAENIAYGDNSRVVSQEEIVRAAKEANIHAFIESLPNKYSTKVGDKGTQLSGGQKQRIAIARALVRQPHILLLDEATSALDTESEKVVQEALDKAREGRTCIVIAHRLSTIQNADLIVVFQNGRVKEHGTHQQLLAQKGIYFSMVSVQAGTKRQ

Compound | inhibition [1] | score [2] | rescue above control [3] | cytochrome c release ratio [4] | inhibition of aggregation [5] | glutamate uptake change [6] | aggregation suppression score [7] | fluorescence slope change [8] | period change [9] | survival [10]
CC(C)(C)CC(C)(C)c1ccc(O)c(Cc2ccc(Cl)cc2Cl)c1 | 42% | -0.61 | -2.34 | 0.8 | 71.9% | -22.5% | 0.498 | – | – | –
COC(=O)[C@H]1[C@H]2C[C@@H]3c4[nH]c5cc(OC)ccc5c4CCN3C[C@H]2C[C@@H](OC(=O)c2cc(OC)c(OC)c(OC)c2)[C@@H]1OC | -42.7% | 1.16 | -12.7 | 1.46 | 63.2% | 4.63% | 1.07 | 51.8% (active) | 0.165 h (inactive) | 6.17 (inactive)
Cc1cc(N)c2ccccc2[n+]1CCCCCCCCCC[n+]1c(C)cc(N)c2ccccc21 | -13.3% | 0.06 | -0.23 | 6.78 | 43.1% | 12.9% | 0.0487 | 97.9% (active) | 0.12 h (inactive) | 0.167 (inactive)
Nc1ccc(N=Nc2ccccc2)c(N)n1 | 8.8% | 1.35 | -1.41 | 0.66 | 65.5% | -9.75% | 1.49 | – | – | 4 (inactive)
CCOC(=O)C(C)(C)Oc1ccc(Cl)cc1 | 24.9% and 18.3% | 0.66 and 0.84 | -9.07 and 5.03 | 0.65 and 0.84 | 70.5% and -5.88% | -11.1% and 6.19% | 0.624 and 0.92 | – | -0.13 h (inactive) | 82.4 (inactive)
Clc1ccc(C(c2ccccc2Cl)C(Cl)Cl)cc1 (stereo unspecified) | 21% | -3.35 | 0 | 3.7 | 72.2% | -9.79% | -1.87 | 7.7% (inactive) | -0.13 h (inactive) | –
COc1ccc(CCN2CCC(Nc3nc4ccccc4n3Cc3ccc(F)cc3)CC2)cc1 | 17.9% | 1.54 | 0 | 0.61 | -3.03% | 31.2% | 1.26 | 189% (active) | – | 1.58 (inactive)
CN1CCN(CCCN2c3ccccc3Sc3ccc(Cl)cc32)CC1 | 88.9% | 1.36 | 0 | 2.91 | 74.6% | 0% | 1.34 | 65.3% (active) | 0.055 h (inactive) | 1.75 (inactive)
CC(Cc1cccc(C(F)(F)F)c1)NCCOC(=O)c1ccccc1 (stereo unspecified) | 15% | 1.42 | 0 | 1.02 | 40.9% | 15.6% | 1.08 | 69.3% (active) | – | 2.5 (inactive)
CN(C)CCCN1c2ccccc2Sc2ccccc21 | -14.3% | 1.56 | 23.4 | 1.27 | 23.9% | 20.4% | 1.03 | – | -0.355 h (inactive) | 1.08 (inactive)
CCN(CC)CCOC(=O)C(c1ccccc1)C1CCCCC1 (stereo unspecified) | 14.6% | 1.92 | 0.94 | 1.03 | 6.35% | 1.54% | 1.17 | 89.7% (active) | – | 3.67 (inactive)
C1CCC(C(CC2CCCCN2)C2CCCCC2)CC1 (stereo unspecified) | 57.7% | 0.35 | -18 | 1.56 | 83.1% | -10.9% | 0.885 | 352% (active) | – | 6 (inactive)
CN(Cc1cc(Br)cc(Br)c1N)C1CCCCC1 | 50% | 1.59 | -1.24 | 1.12 | 80.3% | -11.2% | 1.07 | – | – | –
C/C=C(/C(=C/C)c1ccc(O)cc1)c1ccc(O)cc1 | 31.3% | 0.33 | -4.61 | 4.08 | 63.2% | -21.7% | 0.184 | 10.7% (inactive) | – | 5.92 (inactive)
CN1CCN2c3ccccc3Cc3ccccc3C2C1 (stereo unspecified) | -9.95% | 1.13 | 36.1 | 0.7 | 60.7% | 12.1% | 1.3 | 67.1% (active) | 0.145 h (inactive) | 11.2 (inactive)
Cc1cn([C@H]2C=C[C@@H](CO)O2)c(=O)[nH]c1=O | – | – | – | – | – | – | – | – | -0.14 h (inactive) | –
NCCS(=O)(=O)O | – | – | – | – | – | – | – | – | -0.23 h (inactive) | –
